Assay outcomes deposited in PubChem BioAssay by Buhrlage Lab, Dana-Farber Cancer Institute and Novartis Institutes for BioMedical Research (Cambridge, Mass).
Most compounds without a hit are left out; they make up all but 12% or so of the library.
USP17 inh: human USP17-like deubiquitinase inhibition. A8MUK1. purified USP17, Ub-rhodamine cleavage fluorescence, 3 h. inhibition, % at 50 µM. hit rate 6.5% among 47,000
Target sequence (A8MUK1 whole entry, looked up): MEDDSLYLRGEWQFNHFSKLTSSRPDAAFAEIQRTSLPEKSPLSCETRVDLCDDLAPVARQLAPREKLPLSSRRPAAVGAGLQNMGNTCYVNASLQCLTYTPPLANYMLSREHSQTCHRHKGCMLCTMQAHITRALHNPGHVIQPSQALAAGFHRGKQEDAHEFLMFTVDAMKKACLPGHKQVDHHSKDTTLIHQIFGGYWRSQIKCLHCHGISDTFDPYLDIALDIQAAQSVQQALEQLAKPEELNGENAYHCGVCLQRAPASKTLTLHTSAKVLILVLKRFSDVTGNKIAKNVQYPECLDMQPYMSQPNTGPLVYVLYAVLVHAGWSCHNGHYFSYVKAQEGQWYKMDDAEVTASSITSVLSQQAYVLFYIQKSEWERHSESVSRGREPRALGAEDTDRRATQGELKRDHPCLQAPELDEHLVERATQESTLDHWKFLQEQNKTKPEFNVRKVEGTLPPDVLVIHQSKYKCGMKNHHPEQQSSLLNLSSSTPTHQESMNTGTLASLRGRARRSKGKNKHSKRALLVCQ
USP8 inh: inhibitors of human USP8 deubiquitinase; P40818; purified USP8, Ub-rhodamine cleavage fluorescence, 30 min; hit rate 4.2% among 47,000; inhibition, % at 20 µM
USP30 inh: human USP30 deubiquitinase inhibition. AID 1645860. purified USP30, Ub-rhodamine cleavage fluorescence. hit rate 5.3% among 47,000. inhibition, % at 25 µM. Q70CQ3
Numbers stand for hits; 0 = inactive; - = not tested or not shown. Cut-off read from the data, not from the text of the source: active = inhibition above about 30%; inactive = the rest.

SMILES | USP17 inh | USP8 inh | USP30 inh
CCN1CCN(C(=O)CCC(=O)N2CCCn3nc(C)cc32)CC1 | 0 | 0 | 0
Cn1cc(CCNS(=O)(=O)c2ccc(F)c(F)c2)c2cccnc21 | 0 | 0 | 0
O=C(Cc1nnc(-c2cnccn2)o1)NCc1ccc(F)cc1 | 0 | 0 | 0
O=C(Cc1ccc(Cl)cc1)Nc1cc(-c2ccccn2)no1 | 40.4 | 0 | 0
Cc1cc(C)cc(N(CCC(=O)Nc2ccc(N3CCOCC3)cc2)S(=O)(=O)c2ccc(Cl)cc2)c1 | 32 | 32 | 41
CN1CCN(C(=O)c2ccn(-c3ccc4ccc(-c5cnn(C)c5)cn34)n2)CC1 | 0 | 0 | 0
O=C(c1cccc(N2C(=O)CCS2(=O)=O)c1)N1CCN(c2ccccc2)CC1 | 0 | 0 | 0
Cc1ccc(-n2nnc(C(=O)NC3CCCCC3)c2N)cc1 | 53.5 | 0 | 0
Cn1c(=O)c2c(nc(N3CCOCC3)n2CCSc2nnnn2-c2ccccc2)n(C)c1=O | 0 | 0 | 0
COc1cccc(-n2ccc(=O)c(-c3nc(-c4cccc(C)c4)no3)n2)c1 | 0 | 0 | 0
Cc1cc(N2CCCC2)n2nc(CN3CCN(C)CC3)nc2n1 | 0 | 0 | 0
Cc1ccc(C)c(NC(=O)Cn2c(C)ncc(C(=O)NC3CCCC3)c2=O)c1 | 0 | 0 | 0
CCn1c(SCC(=O)N2c3ccccc3CC2C)nnc1-c1ccc2c(c1)OCCO2 (configuration not stated) | 0 | 0 | 72.6
COc1cc2c(c(O)c1Cl)C(=O)OC(C)C2 (configuration not stated) | 0 | 0 | 0
CCOc1ccc(Oc2ncnc3oc(C)c(C)c23)cc1 | 0 | 0 | 0
COc1ccc(NC(=O)c2cccc(S(=O)(=O)N3CCCc4ccccc43)c2)c(OC)c1 | 0 | 0 | 0
COc1cc(-c2ccno2)ccc1S(=O)(=O)Nc1ccccc1Cl | 0 | 0 | 0
COc1ccc(CCNC(=O)[C@H](C)NC(=O)c2cc3c([nH]c4ccccc43)c(C)n2)cc1 | 34 | 0 | 0
Cn1c(=O)n(Cc2ccccc2F)c(=O)c2c1nc1n2CCCN1Cc1ccccc1 | 0 | 0 | 40
COc1ccc(C(=O)Nc2cc(-c3ccccc3)nn2C2CCS(=O)(=O)C2)cc1 (configuration not stated) | 0 | 0 | 0
COc1ccccc1-c1c(NC(=O)c2ccc(C)cc2)n(C)c2ccccc2c1=O | 0 | 0 | 0
COCCCn1c(C(=O)NCc2ccc(F)cc2)cc2c(=O)n3ccccc3nc21 | 37.8 | 0 | 0
Cc1cccc(N(C)S(=O)(=O)c2ccc(-c3cnc(C)o3)cc2)c1 | 0 | 0 | 0
COc1ccc(C(=O)CSc2ccc3nnc(CCNC(=O)c4ccc(OC)cc4)n3n2)cc1 | 58.8 | 0 | 42.5
O=C(Cn1cc(C(=O)C2CCCCC2)c2ccccc21)NCCOc1ccc(Cl)cc1 | 0 | 0 | 0
SMILES | USP17 inh | USP8 inh | USP30 inh
Cc1ccc(-c2nc3nc(C)cc(N4CCCCC4C)n3n2)cc1 (configuration not stated) | 0 | 0 | 0
N#Cc1ccc(OCC(=O)N2CCCC2c2ccc3c(c2)OCCCO3)cc1 (configuration not stated) | 0 | 0 | 0
CNC(=O)[C@@H]1CN2CCN(S(=O)(=O)c3ccccc3)C[C@@H]2[C@H]1c1ccccc1 | 0 | 0 | 0
COc1ccc(Cn2c(-c3ccc(F)cc3)nc3c(c(=O)c4ccccc4n3C)c2=O)cc1 | 0 | 0 | 0
CC(C)N1C[C@@H]2C[C@H](NS(=O)(=O)c3cccc(C#N)c3)CN2Cc2ccccc21 | 0 | 0 | 0
O=C(NCCC1=CCCCC1)c1cc(OCc2ccccc2)nc2ccccc12 | 0 | 0 | 0
CCCCNc1ncnc2c1sc1nc(CCC)c3c(c12)CCC3 | 53.6 | 0 | -
O=C(Nc1ccc2snnc2c1)Nc1ccc(F)cc1F | 0 | 74 | 0
Nc1nn(-c2ccccc2)cc1-c1cccs1 | 0 | 36 | 0
COCCn1ccc2nc(C)c(C(=O)NCc3ccccc3)cc2c1=O | 0 | 0 | 0
Cn1c(CCNC(=O)Cc2cccc(Cl)c2)nc2cccnc21 | 0 | 0 | 0
CC(C)NC(=O)[C@H](Cc1ccccc1)NC(=O)N1CCn2c1nc1ccccc12 | 33.1 | 0 | 62.4
COc1ccc(S(=O)(=O)N2CC[C@@H]3CN(C(=O)c4ccccc4)[C@@H]3C2)cc1 | 0 | 0 | 0
CC(=O)Nc1ccc(C2(C(=O)NCc3ccccc3F)CCC2)cc1 | 0 | 0 | 0
Cc1nc(C)n(CC2CCCN2Cc2nc(-c3ccoc3)no2)n1 (configuration not stated) | 0 | 0 | 0
Oc1cc(OCc2cccc(C(F)(F)F)c2)ccc1-c1ccn[nH]1 | 42.2 | 75.2 | 0
Cc1nc2ccccc2nc1SCC(=O)NCCc1ccccc1 | 0 | 0 | 0
COc1cccc(NC(=O)COc2cccc(-n3cnnn3)c2)c1 | 0 | 0 | 0
Cc1cc(C)cc(-n2ccn3cc(-c4cccc(Cl)c4)nc3c2=O)c1 | 45.1 | 0 | 0
C[C@H](NC(=O)[C@@H]1CCCN1C(=O)[C@H](Cc1ccccc1)n1c(=O)[nH]c2ccccc2c1=O)C(=O)O | 0 | 0 | 0
C[C@@H]1O[C@@H](O[C@H]2[C@H](O[C@H]3[C@H](O[C@H]4CC[C@@]5(C)[C@@H](CC[C@]6(C)[C@@H]5CC=C5[C@@H]7CC(C)(C)CC(=O)[C@]7(C)CC[C@]56C)[C@@]4(C)CO)O[C@H](C(=O)O)[C@@H](O)[C@@H]3O)OC[C@@H](O)[C@@H]2O)[C@H](O)[C@H](O)[C@H]1O | 31.5 | 0 | 52.9
COc1ccc(C2CC(=O)Nc3ccc4ccccc4c32)c(OC)c1OC (configuration not stated) | 37 | 0 | 68
Cc1ccc(C)c(NC(=O)c2oc3ccc4c(c3c2C)C(=O)CC2(CCCC2)O4)c1 | 0 | 0 | 0
COc1ccc(C(=O)[C@@H]2[C@H](C(=O)OC(c3ccccc3)c3ccccc3)N3c4ccccc4C=CC3[C@@]23C(=O)Nc2ccccc23)cc1 (some centres not stated) | 0 | 44.9 | 0
O=C(Nc1nc2ccc(F)cc2s1)c1ccc2ccccc2n1 | 0 | 0 | 0
SMILES | USP17 inh | USP8 inh | USP30 inh
CCOC(=O)c1cccc(C(=O)Nc2ccc(Cl)cn2)n1 | 0 | 0 | 0
Cc1cccc(S(=O)(=O)Nc2ccc3c(c2)N(C)C(=O)C(C)(C)CO3)c1 | 0 | 0 | 0
CC(=O)N[C@@H]1C[C@H](c2ccccc2F)O[C@@H]2CCC[C@@H]12 | 0 | 0 | 0
CC(=O)Nc1ccc(S(=O)(=O)NCc2ccc(C(=O)NCc3ccccc3Cl)cc2)cc1 | 0 | 0 | 0
Cc1ccc(NC(=O)c2cncn2-c2ccccc2)cc1S(N)(=O)=O | 0 | 0 | 0
NC(=O)C1CCN(C(=O)c2occc2COc2ccccc2)CC1 | 0 | 0 | 0
O=[N+]([O-])c1ccccc1-c1nc(-c2ccc(Cl)cc2)no1 | 0 | 0 | 0
Cc1nnc(-c2cc(S(=O)(=O)N3CCN(c4ccc(F)cc4)CC3)c[nH]2)o1 | 0 | 0 | 0
Cc1cc(Cl)ccc1OCC(=O)NCC(c1cccs1)N(C)C (configuration not stated) | 0 | 0 | 0
CCC(=O)c1cn(CC(=O)Nc2cccc(C)c2)c2ccccc12 | 0 | 0 | 0
O=C(NCCCc1nc2ccccc2n1Cc1c(Cl)cccc1Cl)c1ccco1 | 74.1 | 0 | 0
NC(=O)c1nc(-c2ccccn2)nc2c1[nH]c(=O)n2-c1ccc2c(c1)OCO2 | 43 | 0 | 43
Cc1noc([C@@H]2C[C@H]3CN(Cc4ccc(C)o4)C[C@H]3O2)n1 | 0 | 0 | 0
